Out of some 200,000 compounds screened, about 18,000 (9%) were called active. For the sample, actives were picked, then their nearest neighbours and some compounds at random. Unmarked numbers belong to inactive results. No stated cut-off is given here; in the data, active means inhibition above about 50%; inactive means the rest.
Assay: antileishmanial activity against promastigotes – primary screen (AID 1063);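 further: promastigotes grown with compound for 44 hours at 28 °C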
Settings: Leishmania major promastigotes, resazurin fluorescence viability; at 10 µM; hits give high values

In order of rising inhibition:
1. Cc1ccc(C2NC(C(=O)O)CS2)cc1 (stereo unspecified)  -9.29%
2. CCO[C@H]1OC(C(=O)N2CCCCCCC2)=C[C@@H](c2ccc(C(F)(F)F)cc2)[C@@H]1CCCO  -8.31%
3. O=C(O)c1ccc2c3c(cccc13)C(=O)N(OS(=O)(=O)c1ccccc1)C2=O  -8.08%
4. CNC(=O)C(=O)N/N=C/c1ccccn1  -7.18%
5. Cc1nnsc1C(=O)Nc1cccc(Cl)c1C  -7.14%
6. COc1ccc(/C(N)=N/OC(=O)Cc2ccccc2)cc1  -6.43%
7. O=C(/C=C/c1c(F)cccc1Cl)Nc1nn[nH]n1  -6.22%
8. Cc1nc2cc(NC(=O)NC3CC3)ccc2n1C  -6.22%
9. CCC1CCCCN1C(=O)CSc1nc2c(c(=O)n(C)c(=O)n2C)n1C (stereo unspecified)  -6.11%
10. COc1ccccc1C(=O)N1CC2(C)CC1CC(C)(C)C2 (stereo unspecified)  -5.56%
11. O=C1N/C(=C/c2cccs2)C(=O)N1Cc1ccc(F)cc1  -5.2%
12. CCOc1ccc(C(CC(=O)O)n2cnnn2)cc1OC (stereo unspecified)  -5.12%
13. CCOc1ccc(S(=O)(=O)n2ccnc2)c2ccccc12  -5.02%
14. N/C(=N\OC(=O)CCC1CCCCC1)c1ccccn1  -4.7%
15. CC1CC1C(=O)OCC(=O)c1c(N)n(C)c(=O)n(C)c1=O (stereo unspecified)  -4.6%
16. COc1ccc(-c2nc3cc([N+](=O)[O-])ccc3o2)cc1OC  -4.49%
17. Cc1noc(C)c1COc1ccc2ccc(=O)oc2c1  -4.27%
18. Cc1cc(Oc2ccccc2)nc(N2CCOCC2)n1  -4.03%
19. COc1ccc(/C=C/C(=O)c2cc(Br)ccc(=O)c2O)cc1  -3.91%
20. Cc1cccc(NC(=S)NC(=O)c2ccc(Br)o2)c1  -3.34%
21. Cc1ccc(C)c(-n2ccnc2SCC(N)=O)c1  -3.12%
22. O=C(COc1ccccc1)Nc1ccc(N2CCN(C(=O)c3cccs3)CC2)cc1  -3.12%
23. COc1ccc(OC)c(C(=O)c2ccc(C(=O)O)cc2)c1  -2.29%
24. Cc1cc(NC(=O)CSc2nccn2-c2ccc([N+](=O)[O-])cc2)no1  -2.13%
25. COc1ccccc1NC(=O)c1c(Br)cnn1C  -1.37%
26. COc1ncnc2sc3c(c12)CCCC3  -1.31%
27. C(=N/Nc1cc(N2CCOCC2)nc(N2CCOCC2)n1)/c1ccccc1  -1.17%
28. O=[N+]([O-])c1ccc(N2CCNCC2)cc1NCc1cccnc1  -1.11%
29. O=C(NNC1=C(C(=O)C(F)(F)F)CCC1)c1ccncc1  -0.87%
30. O=C(O)[C@@H]1CCCN1c1ncnc2sc3c(c12)CCC3  -0.86%
31. O=C1c2ccccc2C(=O)N1CCC(O)C[N+](=O)[O-] (stereo unspecified)  -0.84%
32. N#Cc1c(NC(=O)CCCl)sc2c1CCCCC2  -0.81%
33. COc1ccc(CCNC(=O)C(=O)NCc2ccccc2C)cc1OC  -0.59%
34. CS(=O)(=O)N(CC(=O)N1CCN(Cc2ccccc2)CC1)c1ccc2c(c1)OCCO2  -0.45%
35. O=C(Nc1ccc(N2CCOCC2)cc1)c1ccc2c(c1)OCO2  -0.26%
36. CC(C)(C)NC(=O)c1ccc(Cn2cc(C(F)(F)F)ccc2=O)cc1  -0.17%
37. CC(=O)n1cc([C@H]2C=C(C(=O)N3CCOCC3)O[C@@H](OCc3ccc(CO)cc3)C2)c2ccccc21  0.43%
38. CCOc1ccc(C(C)C)cc1S(=O)(=O)n1nc(C)cc1C  0.47%
39. COc1ccc(OCC(=O)Nc2cc(C)c(Cl)cc2OC)c([N+](=O)[O-])c1  0.64%
40. Fc1cnc(N2CCOCC2)nc1NCc1ccccc1  0.72%
41. CCOc1cc(C)c(Cl)cc1S(=O)(=O)n1nnc2ccccc21  1.2%
42. CCCCCc1nnc(NC(=O)c2ccc(=O)n(C)n2)s1  1.57%
43. O=C(NC1CC1)C1CCCN(C(=O)NC2CCCCC2)C1 (stereo unspecified)  1.82%
44. Cc1ccc(Cl)cc1NC(=O)C1CCN(S(C)(=O)=O)CC1  2.22%
45. C=CCn1nc(-c2ccccc2)c2c(C)onc2c1=O  2.35%
46. COc1cc(Cl)c(S(=O)(=O)n2cnc(C)c2)cc1Cl  2.35%
47. O=C(Nc1ccc([N+](=O)[O-])cc1)C1CC12CCC2 (stereo unspecified)  2.36%
48. CCCCOC(=O)c1ccc(NC(c2ccc(C)cc2)P(=O)(OC)OC)cc1 (stereo unspecified)  2.9%
49. Clc1cccc(N=C2NN=C(c3ccc4c(c3)OCCO4)CS2)c1  4.41%
50. COc1cccc(-c2ccc(SCC(=O)N3CCN(c4ccccc4)CC3)nn2)c1  4.58%
51. COc1ccc2cc(CCl)c(Cl)nc2c1  5.05%
52. CC(CN1CCOCC1)c1ccccc1 (stereo unspecified)  5.49%
53. CN1CCN(C(=O)C2=C[C@H](c3ccc4c(c3)OCO4)C[C@H](OCc3ccc(CO)cc3)O2)CC1  5.67%
54. COc1ccc(OC)c(C(=O)c2coc3ccc(OC)cc23)c1  6.9%
55. CCc1ccccc1N1C(=O)C2C3CC(=O)C(c4ccccc43)C2C1=O (stereo unspecified)  7.01%
56. N#C/C(=C\c1ccccc1C(F)(F)F)C(=O)Nc1ccccc1F  7.15%
57. COc1ccc(/C=C/C(=O)c2ccc(OC)cc2O)cc1  7.64%
58. O=C1N=C(N2CCOCC2)S/C1=C\C=C/c1ccccc1  7.77%
59. CCO[C@H]1OC(C(=O)NCc2ccccc2)=C[C@@H](c2coc3ccccc3c2=O)[C@@H]1CCCO  8.75%
60. COCCN(C(=O)C(C)C)c1nnc(-c2ccc(C(C)(C)C)cc2)s1  8.79%
61. O=C(CCCN1C(=O)/C(=C/c2ccco2)SC1=S)Nc1ccccc1  10.2%
62. O=C(CSc1ccc(-c2cccs2)nn1)Nc1ccccc1F  10.6%
63. CCc1ccc(/C=C2\SC(N3CCOCC3)=NC2=O)cc1  12.3%
64. COc1ccc(-c2nn(-c3ccccc3)cc2CN2CCCO2)c(F)c1  13%
65. Cc1cc(C)c([N+](=O)[O-])cc1-c1ccc(/C=N/NC(=O)c2nonc2N)o1  14.1%
66. CC(Nc1nc(N2CCN(CCO)CC2)nc2ccccc12)c1ccccc1 (stereo unspecified)  16.7%
67. N#C/C(=C\c1ccc(-c2cccc([N+](=O)[O-])c2)o1)C(=O)NCCN1CCOCC1  17.4%
68. COc1cc(C(=O)NCc2ccc(-n3cccc3)cc2)cc(OC)c1OC  23%
69. COc1ccc(S(=O)(=O)N2CCOCC2)cc1NC(=O)CSc1ncnc2ccccc12  23%
70. CCc1ccc(CN(C)C(=O)CCc2nnc(-c3ccc(-c4ccccc4)cc3)o2)nc1  25.8%
71. N/C(=N\OC(=O)N1c2ccccc2Sc2ccccc21)c1ccc(Br)cc1  26%
72. O=C(CCCN1C(=O)/C(=C\c2ccco2)SC1=S)Nc1cccc2ccccc12  30.1%
73. CCOP(=O)(OCC)C(Nc1ccc([N+](=O)[O-])cc1)c1ccc(Cl)cc1 (stereo unspecified)  36.9%
74. O=C(CSc1nc2ccccc2[nH]1)N/N=C/C=C\c1ccccc1[N+](=O)[O-]  40.1%
75. c1ccc(-c2cc(N3CCCCC3)c3ccccc3n2)cc1  43.1%
76. Cc1cccc(C(=O)NCC(=O)OCC(=O)N2CC3(C)CC2CC(C)(C)C3)c1 (stereo unspecified)  43.9%

For `CC1(C)CN=C(N2CCN(c3ncnc4sc5c(c34)CCCC5)CC2)S1`, the inhibition was 100% (active).
For `COc1ccc2occ(C(=O)c3ccc(N=C(C)N(C)C)cc3)c2c1`, the inhibition was 100% (active).
For `O=C1N=C(N2CCCC2)S/C1=C\c1cccc(Br)c1`, the inhibition was 96.6% (active).
In the case of `COc1ccc(C(=O)/C=C/c2ccc(OC3CSC3)cc2)cc1`, the inhibition is reported as 75.7% (active).
For `Cc1nnc(-c2ccc(Oc3ccc(C)c(C)c3)c([N+](=O)[O-])c2)o1`, the inhibition was 64.6% (active).
With `c1ccc(CN2CCC(N=C3NN=C(c4ccc5c(c4)OCCO5)CS3)CC2)cc1` the inhibition was 75.9% (active).
With `CC(Nc1nc(N2CCCC2)nc2ccccc12)c1ccccc1` (stereo unspecified) the inhibition was 100% (active).
In the case of `CC(Nc1nc(N2CCOCC2)nc2ccccc12)c1ccccc1` (stereo unspecified), the inhibition is reported as 54.2% (active).
With `c1ccc2c(NC3C4CC5CC(C4)CC3C5)nc(N3CCOCC3)nc2c1` (stereo unspecified) the inhibition was 69.9% (active).
In the case of `Cc1ccc(-c2ccc(/C=N/NC(=O)CN3CCOCC3)o2)cc1[N+](=O)[O-]`, the inhibition is reported as 96.8% (active).
For `CNC(=O)/C(C#N)=C/c1c(F)cccc1Cl`, the inhibition was 99.2% (active).
In the case of `Cc1nnnn1/C(=C\c1ccccc1)C(=O)OCC(=O)N1CC2(C)CC1CC(C)(C)C2` (stereo unspecified), the inhibition is reported as 100% (active).
With `CCOP(=O)(OCC)C(Nc1cccc(C)c1)c1ccc(F)cc1` (stereo unspecified) the inhibition was 61.2% (active).
For `CC(=O)n1cc([C@@H]2C=C(C(=O)N3CCN(Cc4ccc5c(c4)OCO5)CC3)O[C@H](OCc3ccc(CO)cc3)C2)c2ccccc21`, the inhibition was 78.9% (active).
For `CCO[C@H]1OC(C(=O)N2CCN(Cc3ccccc3)CC2)=C[C@@H](c2cn(C(C)=O)c3ccccc23)[C@@H]1CCCO`, the inhibition was 71.4% (active).
In the case of `CN1CCN(c2ccc([N+](=O)[O-])c(Sc3nc4ccccc4[nH]3)c2)CC1`, the inhibition is reported as 57% (active).
With `O=C(CCCN1C(=O)/C(=C/c2ccccc2)SC1=S)Nc1ccc(O)cc1` the inhibition was 56.3% (active).
In the case of `N/C(=N\OC(=O)CC1CCCCC1)c1ccccc1`, the inhibition is reported as 57.8% (active).
For `COc1cc(C)c(C(C)C)cc1S(=O)(=O)n1ccnc1`, the inhibition was 97.8% (active).
For `COc1cc(C)c(Cl)cc1S(=O)(=O)n1ccnc1`, the inhibition was 80.5% (active).

From PubChem BioAssay AID1063 (University of Pittsburgh Molecular Library Screening Center, 2008)
